# LGR2 antag: blocks bursicon-induced cAMP signaling via Drosophila LGR2; HEK293 LGR2, CRE-luciferase, bursicon-stimulated, 4 h; inhibition, % at 9.99 µM; 0.35% of 380,000 active;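 active = drop in luminescence signal, shown as inhibition above about 50% in the replicate tests, limit read from the data, passing the limit was not always enough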;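 note: agonist challenge used bursicon conditioned medium at about half maximal strength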
# LMP1 NFkB inh: reduces LMP1-driven NF-kappaB luciferase signal; LMP1-induced NF-kappaB luciferase reporter cells, luminescence; inhibition, % at 12.5 µM; 0.69% of 350,000 active; in the data active = inhibition above about 41%;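 note: 0% = neutral control wells and 100% = reference inhibitor control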
# PAX8 inh HTS: inhibitors of PAX8 transcriptional activity in RMG-I cells; RMG-I TPO-luciferase reporter, SteadyGlo, 24 h; 1.2% of 360,000 active; inhibition, % at 12.6 µM;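 active = mean replicate inhibition at least 60% with every replicate also reaching 60%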;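 note: luciferase light reporting Pax8 driven TPO promoter activity; plate controls were median of neutral control wells for no effect and mitoxantrone controls for full effect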
# TROY signal inh: TROY signaling inhibition; Q293 LMP1-TROYcd NF-kB luciferase reporter, 4 h; inhibition, % at 10 µM; 0.98% of 360,000 active; AID 1347056;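 active = compounds whose plate-normalised and pattern-corrected inhibition of the luciferase reporter signal at the single screening dose is 50% or more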
# TWEAK Fn14 block: TWEAK-Fn14 signaling inhibition | TWEAK-stimulated Fn14 reporter cells, luciferase luminescence, 8 h | inhibition, % at 10 µM | 2% of 360,000 active; in the data active = inhibition above about 50%
# EWS-Fli block: EWS/Fli transcriptional activity inhibition | 0.67% of 350,000 active | A673 NR0B1-luciferase reporter, viability-normalised | AID 651661 | inhibition, % at 12.6 µM;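 active = mean inhibition of at least 50% after viability correction, with every replicate also passing that limit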;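 note: firefly luciferase signal divided by Alamar Blue viability fluorescence both relative to DMSO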
# * marks the source's active call; other numbers are inactive results; ? = inconclusive; . = not tested or not shown. Compounds with a hit are over-represented: about 3.2% of the library has one in this group of screens.
SMILES,LGR2 antag,LMP1 NFkB inh,PAX8 inh HTS,TROY signal inh,TWEAK Fn14 block,EWS-Fli block
CN1CCN(C(=O)C[C@@H]2C[C@H]3c4cc(NC(=O)c5ccc6c(c5)OCO6)ccc4O[C@H]3[C@H](CO)O2)CC1,8,.,-8,.,.,-3
CC(C)(C)C(=O)Cn1ncc(Br)c(Br)c1=O,103*,61*,32,53*,79*,28
COc1cccc(S(=O)(=O)Nc2ccc3c(c2)C(=O)N(C)[C@H]2CC[C@H](CC(=O)Nc4ccc(C(C)C)cc4)O[C@@H]2CO3)c1,-17,.,66*,.,.,11
C[C@@H]1CN([C@H](C)CO)C(=O)c2cc(C#CCN(C)C)cnc2O[C@@H]1CN(C)Cc1ccccc1F,0,.,-13,.,.,-2
C[C@@H]1CN([C@H](C)CO)C(=O)c2cc(NC(=O)CCCCCC(=O)Nc3ccccc3N)ccc2O[C@@H]1CN(C)C(=O)Nc1ccc(F)cc1,-6,.,-7,.,.,-2
N=c1c(S(=O)(=O)c2ccc(Cl)cc2)cc2c(=O)n3ccccc3nc2n1Cc1ccco1,-13,6,-1,31,53*,-3
O=C1Nc2cc(C(=O)NCCN3CCCCCC3)ccc2S/C1=C/c1ccccc1F,-2,-138,51,-3,0,73*
CC1=NN(c2nc(-c3ccc(C)cc3)cs2)C(=O)C1N=Nc1cccc(O)c1 (stereo not given),0,5,11,30,50*,2
Cc1ccccc1N1C(=O)C(Oc2ccc(Cl)cc2)C1CNCCCOC(C)C (stereo not given),11,2,-5,-5,-10,1
Cc1cccc(OCC(=O)Nc2ccc3c(c2)nc(CN2CCCCC2)n3C)c1,0,14,15,58*,81*,-13
NNC(=O)c1cccc(COc2ccc3c(c2)CCC3)c1,?,63*,46,-79,-15,.
COCOc1cc(O)c(C(=O)/C=C/c2ccccc2)c(OCOC)c1,30,10,.,21,71*,8
CCOC(=O)N1CCN(C(=O)c2ccc3c(c2)sc2nc(-c4ccccc4)cn23)CC1,.,-28,.,59*,29,.
CC1=CC2(CO)C(=O)[C@]3(CO3)[C@H]1[C@H]1[C@]2(C)C=C(CO)C(=O)[C@]12CO2,.,.,-3,.,.,19
O=C(Nc1nc(-c2ccccc2)c(C(=O)c2ccccc2)s1)c1ccc(S(=O)(=O)N2CCCCC2)cc1,-2,-3,-6,15,52*,8
COc1cc(/C=C2\SC(=O)N(CCN)C2=O)ccc1OS(=O)(=O)c1cc(C)ccc1C,82*,-3,23,-11,-28,38
COc1ccc(N(C(=O)c2ccco2)C(C(=O)NC2CCCCC2)c2cccs2)cc1OC (stereo not given),.,5,.,.,77*,.
Nc1nc(-c2ccc(NC(=O)c3ccco3)cc2)cs1,-1,76*,-16,-22,-10,6
CCn1c(/C=C/Nc2ccccc2)[n+](CC)c2cc(Cl)c(Cl)cc21,16,-15,32,17,-24,69*
C[C@@H](O)C#Cc1ccc([C@H]2[C@@H](CO)N3CCCCN(S(=O)(=O)c4ccccc4)C[C@H]23)cc1,11,.,-11,.,.,3
C[C@@H]1CN([C@@H](C)CO)C(=O)c2cc(N(C)C)ccc2O[C@@H](C)CCCCO[C@H]1CN(C)C(=O)CCC(F)(F)F,-11,.,2,.,.,-5
C[C@@H]1CCCCO[C@@H](CN(C)Cc2ccc(Cl)c(Cl)c2)[C@@H](C)CN([C@@H](C)CO)C(=O)c2cc(NC(=O)Nc3ccccc3)ccc2O1,14,.,81*,.,.,6
C[C@H]1CCCCO[C@H](CN(C)Cc2ccc(Cl)c(Cl)c2)[C@@H](C)CN([C@@H](C)CO)C(=O)c2cc(NC(=O)Nc3ccccc3)ccc2O1,4,.,85*,.,.,14
CC(C)=CCN(C(=O)C#Cc1ccccc1)[C@H](CO)c1ccccc1,.,.,105*,.,.,42
CC1(C)Cc2c(sc(NC(=O)COc3ccc(Cl)cc3)c2C#N)C(C)(C)N1,.,-10,.,-21,101*,.
SMILES,LGR2 antag,LMP1 NFkB inh,PAX8 inh HTS,TROY signal inh,TWEAK Fn14 block,EWS-Fli block
CC(=O)N1[C@@H]2c3ccc(-c4ccccc4)c(=O)n3C[C@H]1[C@H](CO)[C@H]2C(=O)NCC1CC1,4,.,1,.,.,-2
Oc1c(Br)cc(Br)cc1/C=N/Nc1ccc(Cl)nn1,17,45*,-11,-3,-12,16
O=C1C=CC(O)(c2cc(=O)c3c(O)cc(O)cc3o2)C=C1,89*,-65,89*,27,92*,73*
CC1=CC(=C(C#N)c2nc3ccccc3s2)C=C(C)N1c1ccc(F)cc1,-29,-11,-22,11,-11,6
COc1ccc(CN(C(=O)/C=C/C(=O)c2ccc(OC)cc2O)C(C(=O)NC2CCCCC2)c2ccncc2)cc1 (stereo not given),13,-2,-9,4,2,17
C[C@@H]1CN([C@H](C)CO)C(=O)c2c(c3ccccc3n2C)-c2ccccc2CO[C@@H]1CN(C)C(=O)Nc1cccc(C(F)(F)F)c1,26,.,12,.,.,11
Cc1cc(/C=C(\C#N)C(=O)Nc2ccccc2)c(C)n1-c1ccc(C(=O)O)cc1,-10,-2,-20,8,-7,2
C=CCNC(=O)c1ccc(CSc2nc3ccccc3s2)cc1,-47,-1,-76,12,34,-40
C[C@H](NS(=O)(=O)c1ccc(Cl)cc1)C(=O)OCC(=O)NC(=O)Nc1ccc2c(c1)OCCO2,-22,-7,-69,2,64*,.
CN(C)S(=O)(=O)N1CCC(Oc2cccc(C(=O)NCCC3=CCCCC3)c2)CC1,13,12,11,37,50*,-1
CCOC(=O)c1sc(NC(=O)Nc2ccccc2F)nc1C,?,18,-53,82*,94*,.
O=C(O)c1ccc(-c2sc(Nc3ccccc3)n[n+]2-c2ccc(F)cc2)cc1,.,1,.,-9,18,.
COC(=O)CN1C(=S)N(c2ccc(Cl)cc2)C(=O)C1CC(=O)Nc1ccccc1 (stereo not given),0,12,14,13,16,4
COc1ccc(S(=O)(=O)Nc2cccc3c2O[C@H](CN(C)Cc2ccc(C(=O)O)cc2)[C@H](C)CN([C@@H](C)CO)C3=O)cc1,-1,.,.,.,.,2
CCC(=O)Nc1cccc(-c2cc3ccccc3oc2=O)c1,-51,2,-76,63*,60*,-10
Cc1noc(C)c1NC(=O)Nc1ccc2c(c1)C(=O)N([C@@H](C)CO)C[C@@H](C)[C@@H](CN(C)S(=O)(=O)c1c(C)noc1C)O2,-4,.,.,.,.,-5
C[C@@H]1CN([C@@H](C)CO)C(=O)c2cc(NC(=O)Cc3ccccc3)ccc2O[C@@H]1CN(C)S(=O)(=O)c1cccs1,9,.,.,.,.,12
CN(C(=O)COC(=O)c1cc(-c2ccc(Cl)s2)nc2ccccc12)C1CCS(=O)(=O)C1 (stereo not given),-13,5,26,-18,0,-17
CC(=O)c1sc(NC(=O)C2COc3ccccc3O2)nc1C (stereo not given),.,49*,18,56*,87*,46
CC(C)NC(=O)N(C)C[C@@H]1OCCCC[C@H](C)Oc2ccc(NC(=O)CCCN(C)C)cc2C(=O)N([C@@H](C)CO)C[C@H]1C,.,.,-8,.,.,.
O=C(Cc1ccc(N2CCNC2=O)cc1)N1CCCC(Nc2ccc(F)c(F)c2)C1 (stereo not given),14,-14,25,17,15,.
O=C(COC(=O)c1ccccc1-n1cnnn1)c1ccccc1,1,-12,-5,36,30,-32
COc1ccc(/C=C/c2nc3ccccc3c(=O)o2)cc1,90*,51*,84*,83*,97*,71*
